Compound activity as filed in PubChem.
KDM4E inh: qHTS Assay for Inhibitors of Human Jumonji Domain Containing 2E (JMJD2E); Lysine-specific demethylase 4E (Homo sapiens), B2RXH2; JMJD2E catalytic domain, FDH-coupled NADH fluorescence (FDH is formaldehyde dehydrogenase); Potency, µM (doses to about 57.1 µM), without a hit: at the highest dose activity change, negative = inhibition, hits mostly inhibitors; 230,000 compounds, 1.6% hits; AID 2147, 2009; active = well fitted inhibition curve with a large enough effect, not every such curve was filed as active; inconclusive = small, poorly fitted or top-dose-only effect, or another doubt; inactive = no such curve, though single readings can be large or run the other way;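 also: potency is read from the fitted curve at half-maximal effect; 0% = wells with enzyme and -100% = buffer wells without enzyme; nearly all actives have a fitted effect of over 50% in size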
Target sequence (B2RXH2 1-337 limits assumed): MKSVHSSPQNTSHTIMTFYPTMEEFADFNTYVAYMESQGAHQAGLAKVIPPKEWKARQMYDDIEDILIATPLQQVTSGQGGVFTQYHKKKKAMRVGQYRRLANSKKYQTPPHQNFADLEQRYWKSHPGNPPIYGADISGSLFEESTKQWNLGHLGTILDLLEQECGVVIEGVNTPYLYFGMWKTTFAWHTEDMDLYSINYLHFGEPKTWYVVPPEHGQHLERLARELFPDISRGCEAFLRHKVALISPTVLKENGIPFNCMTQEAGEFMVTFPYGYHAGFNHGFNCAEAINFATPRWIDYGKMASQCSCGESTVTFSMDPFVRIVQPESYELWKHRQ
Tau FP inhib: qHTS for Inhibitors of Tau Fibril Formation, Fluorescence Polarization; Microtubule-associated protein tau (Homo sapiens), P10636; K18 P301L tau heparin fibrillization, Alexa594 FP, 6 h; Potency, µM (top dose mostly 57.7 µM), without a hit: at the top dose activity, negative = inhibition, actives largely listed as inhibitors; 280,000 compounds, 0.39% hits; AID 1468, 2008; also: potency is read from the fitted curve at half-maximal effect; nearly all actives have a fitted effect of over 55% in size
Target sequence (P10636 561-689 P618L limits assumed): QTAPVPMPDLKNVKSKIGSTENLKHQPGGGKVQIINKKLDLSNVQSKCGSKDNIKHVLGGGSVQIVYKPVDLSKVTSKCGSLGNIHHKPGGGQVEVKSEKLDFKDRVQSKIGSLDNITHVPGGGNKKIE
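Human tau K18 […] P301L fragment, 15 uM unlabeled plus 0.24 uM Alexa 594-labeled tau (final), with compound and 20 uM heparin in 100 mM sodium acetate pH 7; 6 hr at 37 C, then Alexa 594 FP read.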
Tau fibril ThT: qHTS for Inhibitors of Tau Fibril Formation, Thioflavin T Binding | Microtubule-associated protein tau (Homo sapiens), P10636 | recombinant tau K18 P301L, heparin-induced fibrillization, ThT fluorescence | Potency, µM (series often up to 57.4 µM), for inactives: top-dose activity, negative = inhibition, usual class: inhibitors | 270,000 compounds, 2.1% hits | AID 1460, 2008; also: potency is read from the fitted curve at half-maximal effect; nearly all actives have a fitted effect of over 55% in size
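In this qHTS, human K18 P301L tau is incubated with compound and heparin for 6 hr at 37 C, and Thioflavin T fluorescence then reports fibril load.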
FBPA coupling cs: qHTS Assay for Inhibitors of Fructose-1,6-bisphosphate Aldolase from Giardia Lamblia: Coupling assay counterscreen; coupling enzyme system counterscreen, AmpLite Red fluorescence; activity change, negative = inhibition, % at 58.2 µM, hits read low; 290,000 compounds, 0.67% hits; AID 2472, 2010; in the data active = activity change below about -30%
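Coupling enzymes only (glyceraldehyde-3-phosphate) + compound, at 57.5 uM final, 10 min RT; add substrate/coupling/AmpLite Red mix, 20 min RT; fluorescence ex 525/em 598 nm. Actives flag coupling-system interference.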
Tau fluor counter: Counterscreen qHTS for Inhibitors of Tau Fibril Formation, Fluorescence Polarization; tau K18 P301L (four-repeat tau fragment) Alexa594 fluorescence, heparin fibrillization; Potency, µM (highest dose often 57.7 µM), for the others: at the top dose activity change, negative = decrease; 280,000 compounds, 0.93% hits; AID 1463, 2008; also: potency is read from the fitted curve at half-maximal effect; nearly all actives have a fitted effect of over 55% in size
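Human K18 P301L tau (15 uM unlabeled plus 0.24 uM Alexa 594-labeled, final) in 100 mM sodium acetate pH 7 was mixed with compound and 20 uM heparin and incubated 6 hr at 37 C.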
Active calls of the source: *; ! = not active in a repeat; [ ] = dose if it differs, or a comment. In the library only some 3% were active in any assay of this set; here they are far more common. Unless noted, calls follow the shape of the dose curve; as a rule, active = well fitted curve in the direction sought with a large enough effect; inconclusive = small, poorly fitted or top-dose-only effect, or another doubt; inactive = no such curve, though single readings can be large; an effect the other way counts as inactive or inconclusive. Unless noted, % is scaled to controls: 0 for no effect and ±100 for the full control effect.

How did COc1cc([N+](=O)[O-])cc(/C=N/NC(=O)c2cc(-c3ccccc3)nc3ccccc23)c1O do in these assays?
KDM4E inh: 22µM*; Tau FP inhib: 13%; Tau fibril ThT: 16µM*; FBPA coupling cs: 4; Tau fluor counter: inconclusive

Results for COc1cccc(NC(=O)Nc2ccncc2)c1 ?
KDM4E inh: 0%; Tau FP inhib: 1%; Tau fibril ThT: -6%; FBPA coupling cs: -2; Tau fluor counter: -11%

What do the screens show for `Cc1ccc(NC(=S)NCCc2c[nH]c3ccccc23)cc1`?
KDM4E inh: 1%; Tau FP inhib: inconclusive; Tau fibril ThT: inconclusive; FBPA coupling cs: 0; Tau fluor counter: inconclusive

How did COc1ccc2c(c1)c1c(c(=O)n(-c3ccc(C)cc3)c(=O)n1CC(=O)Nc1cc(C)ccc1C)n2C do in these assays?
Tau FP inhib: -5%; Tau fibril ThT: 8%; Tau fluor counter: 1%

What do the screens show for `Cc1ccc(CCNC(=O)Cn2c(-c3cccs3)cc3ccccc32)cc1`?
Tau FP inhib: -5%; Tau fibril ThT: -3%; Tau fluor counter: -19%

How did Fc1ccc2[nH]c3c(N4CCN(c5ccccc5)CC4)ncnc3c2c1 do in these assays?
KDM4E inh: inconclusive; Tau FP inhib: 11%; Tau fibril ThT: inconclusive; FBPA coupling cs: 4; Tau fluor counter: 25µM*[quencher]

Results for Oc1ccc(Nc2nc(-c3cccs3)cs2)cc1 ?
KDM4E inh: 4%; Tau FP inhib: 2%; Tau fibril ThT: inconclusive; FBPA coupling cs: -1; Tau fluor counter: 11µM*[quencher]

How did CCOc1ccc(NC(=O)CC2Nc3cccc4cccc(c34)NC2=O)cc1 (configuration not stated) do in these assays?
Tau FP inhib: 4%; Tau fibril ThT: 14µM*; Tau fluor counter: 16µM*[quencher]

What do the screens show for `COc1cc(C/C=C/c2ccccc2)c(OC)cc1O`?
KDM4E inh: inconclusive; Tau FP inhib: inconclusive; Tau fibril ThT: inconclusive; FBPA coupling cs: -51*; Tau fluor counter: -28%

What do the screens show for `CC(C)c1ccc(NC(=O)c2ccc(=O)n(Cc3ccccc3)c2)cc1`?
Tau FP inhib: -5%; Tau fibril ThT: -13%; Tau fluor counter: inconclusive

Results for CC(C)c1ccccc1NC(=O)CNCCc1ccc(C(F)(F)F)cc1 ?
KDM4E inh: 3.2µM*; Tau FP inhib: -4%; Tau fibril ThT: -11%; FBPA coupling cs: -4; Tau fluor counter: -21%

Results for CN1C(=O)/C(=C/c2ccccc2OCc2cccc(F)c2)N(C)C1=S ?
KDM4E inh: -6%; Tau FP inhib: -4%; Tau fibril ThT: -16%; FBPA coupling cs: -37*; Tau fluor counter: -20%

What do the screens show for `CC(=O)N[C@H]1CSSC[C@@H](C(=O)N2CCC[C@H]2C(=O)N2CCC[C@H]2C(=O)N[C@@H](CCCCN)C(=O)N[C@@H](CC(=O)O)C(N)=O)NC(=O)CNC(=O)[C@H](Cc2c[nH]c3ccccc23)NC(=O)[C@H](CCCNC(=N)N)NC(=O)[C@@H](Cc2ccc3ccccc3c2)NC(=O)[C@H](Cc2cnc[nH]2)NC(=O)[C@H](CCC(=O)O)NC1=O`?
FBPA coupling cs: -2

How did O=C(N/N=C/c1ccccc1[N+](=O)[O-])c1ccc2c(c1)OCCO2 do in these assays?
KDM4E inh: 13%; Tau FP inhib: 7%; Tau fibril ThT: inconclusive; FBPA coupling cs: 0; Tau fluor counter: -13%

Results for CCOC(=O)c1ccoc1CSCc1ccc(C(=O)OC)o1 ?
KDM4E inh: -13%; Tau FP inhib: inconclusive; Tau fibril ThT: 25µM*; FBPA coupling cs: -1; Tau fluor counter: -28%

Results for Cc1ccccc1NS(=O)(=O)c1ccc2[nH]cc(C(=O)N3CCCCC3)c(=O)c2c1 ?
Tau FP inhib: 3%; Tau fibril ThT: 0%; Tau fluor counter: 5%

How did Cc1ccc(CCNC(=O)CCCn2nc(C)c3c(C)n(-c4ccccc4)nc3c2=O)cc1 do in these assays?
Tau FP inhib: 2%; Tau fibril ThT: -2%; Tau fluor counter: -10%

How did CCOC(=O)c1c(C)c(-c2ccccc2)n(CC(=O)Nc2cc(OC)cc(OC)c2)c1C do in these assays?
Tau FP inhib: -7%; Tau fibril ThT: -4%; Tau fluor counter: inconclusive

Results for COc1cc(/C=C2\C(=O)N(c3ccc(NC(C)=O)cc3)N=C2c2ccccc2)ccc1O ?
KDM4E inh: -26%; Tau FP inhib: 5%; Tau fibril ThT: inconclusive; FBPA coupling cs: 0; Tau fluor counter: inconclusive

How did Cc1ccc(C(=O)N/C(=C\c2ccc(-c3ccc([N+](=O)[O-])cc3)o2)C(=O)NC2CCS(=O)(=O)C2)cc1 (configuration not stated) do in these assays?
KDM4E inh: 5%; Tau FP inhib: 9%; Tau fibril ThT: 6.3µM*; FBPA coupling cs: 2; Tau fluor counter: inconclusive

What do the screens show for `CC(C)OCCCN1C=C2C(=O)C(C)(OC(=O)C3CCCC3)C(=O)C=C2C=C1c1ccsc1` (configuration not stated)?
KDM4E inh: inconclusive; Tau FP inhib: inconclusive; Tau fibril ThT: inconclusive; FBPA coupling cs: -41*; Tau fluor counter: inconclusive

How did O=c1oc(-c2ccc(C(F)(F)F)cc2)nn1Cc1cc(Cl)ccc1O do in these assays?
FBPA coupling cs: -5

Results for COc1ccc(C2/C=C\CN(C(=O)C3CCCC3)C(C)C(=O)N2Cc2ccc(F)cc2)cc1 (configuration not stated) ?
FBPA coupling cs: 0

Results for CC[C@H](C)C(N)C(=O)O (some centres not stated) ?
FBPA coupling cs: -1

What do the screens show for `O=C(N/N=C/c1cc(Cl)cc([N+](=O)[O-])c1O)c1cc(-c2ccccn2)nc2ccccc12`?
KDM4E inh: 22µM*; Tau FP inhib: 5%; Tau fibril ThT: 8.9µM*; FBPA coupling cs: -3; Tau fluor counter: inconclusive

Results for O=C(O)c1cccc([N+](=O)[O-])c1C(=O)Nc1cccc2ccccc12 ?
FBPA coupling cs: -13

What do the screens show for `O=C(Cc1cnn(-c2ccccc2)c1)c1ccc(O)c(O)c1O`?
KDM4E inh: 13µM*; Tau FP inhib: inconclusive; Tau fibril ThT: 14µM*; FBPA coupling cs: -21; Tau fluor counter: inconclusive

How did CC1=C([N+](=O)[O-])C(c2ccccc2)C2=C(N1)c1ccccc1C2=O (configuration not stated) do in these assays?
KDM4E inh: -5%; Tau FP inhib: -1%; Tau fibril ThT: 16µM*; FBPA coupling cs: -5; Tau fluor counter: 16µM*[quencher]
